Columns and labels:
Experiment in all cases: DAPPL (digital affinity profiling via proximity ligation, sequencing); 10 mM Tris-HCl pH 7.5, 50 mM NaCl, 1 mM DTT, 4% glycerol, room temperature, 30 min; GST-TFs on glutathione beads, 16-mer random dsDNA library, 0.1% formaldehyde crosslink after washing; high values mean tight binding
Conditions in all cases: protein: recombinant; tags: N-terminal GST; dsDNA, one strand shown
[1] = target: T1, FLI1 (Homo sapiens, UniProt Q01543 1-452)
T1 sequence: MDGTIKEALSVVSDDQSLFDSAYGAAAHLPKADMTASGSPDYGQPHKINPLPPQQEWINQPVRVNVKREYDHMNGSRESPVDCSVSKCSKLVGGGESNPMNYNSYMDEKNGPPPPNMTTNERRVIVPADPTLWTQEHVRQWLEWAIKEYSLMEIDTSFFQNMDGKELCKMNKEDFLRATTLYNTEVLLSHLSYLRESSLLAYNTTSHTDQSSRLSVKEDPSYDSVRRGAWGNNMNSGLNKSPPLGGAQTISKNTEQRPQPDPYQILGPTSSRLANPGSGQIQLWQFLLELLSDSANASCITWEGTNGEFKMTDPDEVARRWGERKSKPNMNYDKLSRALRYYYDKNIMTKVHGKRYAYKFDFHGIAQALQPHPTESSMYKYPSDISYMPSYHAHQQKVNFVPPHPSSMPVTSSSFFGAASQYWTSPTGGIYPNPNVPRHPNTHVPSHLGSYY
Method in brief: (§1)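 Sequencing on an Illumina NextSeq500 followed washing, crosslinking with 0.1% formaldehyde, proximity ligation (BsaI/T4 ligase, 1 h, 37 °C) and PCR amplification of pools that had been incubated for 30 min at room temperature with 200 nmole of a random double-stranded 16-mer DNA library in Tris/NaCl/DTT/glycerol buffer. Each pool held DNA-barcoded human transcription factors, expressed in yeast as GST fusions and captured on glutathione beads, plus a tag-only sample. Binding signal is a hexamer's read frequency for a factor divided by its frequency in the tag-only sample.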

[2] = target: ELF1 (Homo sapiens, UniProt P32519 1-619)
ELF1, sequence (P32519 whole entry): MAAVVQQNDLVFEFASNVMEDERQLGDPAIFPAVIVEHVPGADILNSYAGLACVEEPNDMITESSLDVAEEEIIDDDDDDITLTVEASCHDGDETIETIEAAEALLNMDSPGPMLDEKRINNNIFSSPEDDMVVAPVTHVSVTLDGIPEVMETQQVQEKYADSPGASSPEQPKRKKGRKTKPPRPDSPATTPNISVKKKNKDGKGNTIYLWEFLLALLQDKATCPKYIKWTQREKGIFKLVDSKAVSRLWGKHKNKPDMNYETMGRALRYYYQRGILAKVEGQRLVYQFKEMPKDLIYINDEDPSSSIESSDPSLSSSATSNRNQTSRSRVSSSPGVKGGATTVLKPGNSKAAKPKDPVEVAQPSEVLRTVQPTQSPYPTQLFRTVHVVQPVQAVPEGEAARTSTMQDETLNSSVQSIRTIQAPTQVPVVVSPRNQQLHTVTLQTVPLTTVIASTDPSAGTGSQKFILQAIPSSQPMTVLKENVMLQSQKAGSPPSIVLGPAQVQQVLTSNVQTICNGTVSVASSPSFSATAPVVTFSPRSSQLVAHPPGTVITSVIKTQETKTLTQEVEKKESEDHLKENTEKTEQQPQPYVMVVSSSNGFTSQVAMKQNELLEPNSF
Method in brief: as §1

[3] = target: T2, SPIC (Homo sapiens, UniProt Q8N5J4 1-248)
T2 sequence: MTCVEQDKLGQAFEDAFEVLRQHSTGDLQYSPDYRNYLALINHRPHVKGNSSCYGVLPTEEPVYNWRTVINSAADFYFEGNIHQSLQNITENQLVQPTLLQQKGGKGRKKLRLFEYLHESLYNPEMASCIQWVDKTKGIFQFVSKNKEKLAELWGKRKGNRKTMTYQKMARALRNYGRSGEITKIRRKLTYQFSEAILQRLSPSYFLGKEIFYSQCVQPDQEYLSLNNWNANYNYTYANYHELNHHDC
Method in brief: as §1

[4] = target: T3, ETV2 (Homo sapiens, UniProt O00321 1-342)
T3 sequence: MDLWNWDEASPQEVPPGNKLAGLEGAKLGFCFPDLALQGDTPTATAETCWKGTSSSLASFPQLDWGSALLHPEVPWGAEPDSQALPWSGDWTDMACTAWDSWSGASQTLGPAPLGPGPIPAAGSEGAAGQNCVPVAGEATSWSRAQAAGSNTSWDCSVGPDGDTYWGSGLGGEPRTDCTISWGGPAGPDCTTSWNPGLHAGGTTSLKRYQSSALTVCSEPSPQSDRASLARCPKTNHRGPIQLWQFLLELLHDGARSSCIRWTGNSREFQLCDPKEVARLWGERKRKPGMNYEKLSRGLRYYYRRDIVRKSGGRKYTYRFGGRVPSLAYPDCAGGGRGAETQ
Method in brief: as §1

[5] = target: T4, ERF (Homo sapiens, UniProt P50548 1-548)
T4 sequence: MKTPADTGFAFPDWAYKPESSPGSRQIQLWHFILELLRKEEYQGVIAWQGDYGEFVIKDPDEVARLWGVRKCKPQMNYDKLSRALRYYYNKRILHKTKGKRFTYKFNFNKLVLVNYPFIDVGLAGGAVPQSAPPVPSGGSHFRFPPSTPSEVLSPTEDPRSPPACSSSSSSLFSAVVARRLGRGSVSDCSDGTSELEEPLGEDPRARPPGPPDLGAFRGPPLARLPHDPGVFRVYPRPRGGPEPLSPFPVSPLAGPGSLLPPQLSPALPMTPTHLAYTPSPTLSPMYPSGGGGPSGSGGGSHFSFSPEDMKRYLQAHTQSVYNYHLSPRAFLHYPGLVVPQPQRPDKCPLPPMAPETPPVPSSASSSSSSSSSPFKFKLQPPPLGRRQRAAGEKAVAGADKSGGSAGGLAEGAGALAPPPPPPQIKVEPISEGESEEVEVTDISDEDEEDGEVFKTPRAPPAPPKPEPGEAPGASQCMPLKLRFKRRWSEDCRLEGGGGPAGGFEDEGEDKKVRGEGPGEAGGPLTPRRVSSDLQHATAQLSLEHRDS
Method in brief: as §1

[6] = target: T5, ETV3L (Homo sapiens, UniProt Q6ZN32 1-361)
T5 sequence: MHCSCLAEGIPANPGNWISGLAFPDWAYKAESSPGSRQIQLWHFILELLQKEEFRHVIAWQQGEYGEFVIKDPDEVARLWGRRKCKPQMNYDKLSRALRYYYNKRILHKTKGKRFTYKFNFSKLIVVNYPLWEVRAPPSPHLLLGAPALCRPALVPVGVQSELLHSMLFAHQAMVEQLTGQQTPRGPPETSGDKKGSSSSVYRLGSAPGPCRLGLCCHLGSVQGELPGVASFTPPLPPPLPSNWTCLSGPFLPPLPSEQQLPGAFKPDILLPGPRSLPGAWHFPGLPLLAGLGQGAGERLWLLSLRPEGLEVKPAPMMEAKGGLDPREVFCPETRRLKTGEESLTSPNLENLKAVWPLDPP
Method in brief: as §1

[7] = target: T6, ETV7 (Homo sapiens, UniProt Q9Y603 1-341)
T6 sequence: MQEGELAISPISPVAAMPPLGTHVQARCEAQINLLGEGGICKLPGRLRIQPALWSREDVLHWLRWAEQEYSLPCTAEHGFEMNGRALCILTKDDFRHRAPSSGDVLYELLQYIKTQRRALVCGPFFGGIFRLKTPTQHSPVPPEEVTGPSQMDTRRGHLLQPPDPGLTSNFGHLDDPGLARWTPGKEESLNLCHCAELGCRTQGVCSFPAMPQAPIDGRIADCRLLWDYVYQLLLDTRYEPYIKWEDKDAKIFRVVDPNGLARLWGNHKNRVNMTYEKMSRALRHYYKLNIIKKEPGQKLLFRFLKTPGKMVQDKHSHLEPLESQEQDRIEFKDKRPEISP
Method in brief: as §1

[8] = target: T7, ELK1 (Homo sapiens, UniProt P19419 1-428)
T7 sequence: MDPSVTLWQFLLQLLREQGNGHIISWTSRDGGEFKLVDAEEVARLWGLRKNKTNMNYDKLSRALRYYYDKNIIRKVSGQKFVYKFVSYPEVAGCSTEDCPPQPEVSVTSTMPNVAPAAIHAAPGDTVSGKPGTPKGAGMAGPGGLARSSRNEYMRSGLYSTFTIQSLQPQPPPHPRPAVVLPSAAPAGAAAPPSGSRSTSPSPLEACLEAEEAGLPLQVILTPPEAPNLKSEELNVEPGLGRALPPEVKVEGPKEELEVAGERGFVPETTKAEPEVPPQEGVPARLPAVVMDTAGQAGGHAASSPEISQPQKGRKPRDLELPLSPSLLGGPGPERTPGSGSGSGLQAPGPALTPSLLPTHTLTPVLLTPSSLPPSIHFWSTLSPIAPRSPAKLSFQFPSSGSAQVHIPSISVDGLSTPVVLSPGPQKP
Method in brief: as §1

[9] = target: T8, EHF (Homo sapiens, UniProt Q9NZC4 1-300)
T8 sequence: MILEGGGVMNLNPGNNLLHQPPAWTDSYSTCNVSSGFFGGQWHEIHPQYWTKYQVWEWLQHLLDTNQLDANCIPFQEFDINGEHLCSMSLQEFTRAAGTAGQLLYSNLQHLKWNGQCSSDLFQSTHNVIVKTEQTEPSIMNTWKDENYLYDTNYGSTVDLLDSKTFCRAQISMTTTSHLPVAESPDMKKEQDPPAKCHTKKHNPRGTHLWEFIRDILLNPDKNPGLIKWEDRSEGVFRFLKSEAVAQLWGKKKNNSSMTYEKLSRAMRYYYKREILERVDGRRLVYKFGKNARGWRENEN
Method in brief: as §1

[10] = target: SPI1 (Homo sapiens, UniProt P17947 1-270)
Method in brief: as §1

[11] = target: ELF4 (Homo sapiens, UniProt Q99607 1-663)
ELF4, sequence (Q99607 whole entry): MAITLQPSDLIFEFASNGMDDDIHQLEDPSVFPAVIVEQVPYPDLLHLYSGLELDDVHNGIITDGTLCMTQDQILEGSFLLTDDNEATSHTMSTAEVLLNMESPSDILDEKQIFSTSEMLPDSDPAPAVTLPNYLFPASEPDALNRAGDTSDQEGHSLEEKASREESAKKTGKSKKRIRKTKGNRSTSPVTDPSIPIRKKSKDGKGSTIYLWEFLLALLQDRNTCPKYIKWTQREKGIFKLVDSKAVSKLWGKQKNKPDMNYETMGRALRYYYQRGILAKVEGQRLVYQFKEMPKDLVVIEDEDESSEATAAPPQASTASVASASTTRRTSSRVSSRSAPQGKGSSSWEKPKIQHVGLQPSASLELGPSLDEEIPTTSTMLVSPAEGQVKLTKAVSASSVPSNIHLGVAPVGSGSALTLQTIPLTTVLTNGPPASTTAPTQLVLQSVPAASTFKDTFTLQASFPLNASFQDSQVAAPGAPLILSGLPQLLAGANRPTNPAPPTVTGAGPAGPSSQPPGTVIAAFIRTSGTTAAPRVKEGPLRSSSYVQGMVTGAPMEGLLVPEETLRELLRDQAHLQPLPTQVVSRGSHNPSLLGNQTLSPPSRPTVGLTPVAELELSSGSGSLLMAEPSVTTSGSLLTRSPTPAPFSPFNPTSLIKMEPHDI
Method in brief: as §1

[12] = target: T9, ELF3 (Homo sapiens, UniProt P78545 1-371)
T9 sequence: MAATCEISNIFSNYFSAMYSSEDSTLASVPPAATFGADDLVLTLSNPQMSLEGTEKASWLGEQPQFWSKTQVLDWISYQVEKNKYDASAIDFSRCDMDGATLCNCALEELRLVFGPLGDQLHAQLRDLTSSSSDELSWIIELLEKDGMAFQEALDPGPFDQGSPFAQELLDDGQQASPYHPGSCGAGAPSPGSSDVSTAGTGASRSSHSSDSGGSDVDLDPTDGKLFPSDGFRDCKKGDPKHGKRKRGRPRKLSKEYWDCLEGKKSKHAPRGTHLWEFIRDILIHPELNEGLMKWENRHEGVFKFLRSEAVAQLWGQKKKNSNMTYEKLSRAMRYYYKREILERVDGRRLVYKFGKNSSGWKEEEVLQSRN
Method in brief: as §1

[13] = target: CRX (Homo sapiens, UniProt O43186 1-299)
CRX, sequence (O43186 whole entry): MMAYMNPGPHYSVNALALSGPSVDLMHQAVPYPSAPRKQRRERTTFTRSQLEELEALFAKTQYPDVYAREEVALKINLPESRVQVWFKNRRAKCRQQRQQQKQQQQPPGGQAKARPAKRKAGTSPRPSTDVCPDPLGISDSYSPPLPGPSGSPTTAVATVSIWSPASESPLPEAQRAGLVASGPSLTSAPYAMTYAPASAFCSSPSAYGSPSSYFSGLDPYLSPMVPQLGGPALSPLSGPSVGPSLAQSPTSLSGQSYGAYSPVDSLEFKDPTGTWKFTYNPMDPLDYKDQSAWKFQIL
Method in brief: as §1

[14] = target: ETV1 (Homo sapiens, UniProt P50549 1-477)
ETV1, sequence (P50549 whole entry): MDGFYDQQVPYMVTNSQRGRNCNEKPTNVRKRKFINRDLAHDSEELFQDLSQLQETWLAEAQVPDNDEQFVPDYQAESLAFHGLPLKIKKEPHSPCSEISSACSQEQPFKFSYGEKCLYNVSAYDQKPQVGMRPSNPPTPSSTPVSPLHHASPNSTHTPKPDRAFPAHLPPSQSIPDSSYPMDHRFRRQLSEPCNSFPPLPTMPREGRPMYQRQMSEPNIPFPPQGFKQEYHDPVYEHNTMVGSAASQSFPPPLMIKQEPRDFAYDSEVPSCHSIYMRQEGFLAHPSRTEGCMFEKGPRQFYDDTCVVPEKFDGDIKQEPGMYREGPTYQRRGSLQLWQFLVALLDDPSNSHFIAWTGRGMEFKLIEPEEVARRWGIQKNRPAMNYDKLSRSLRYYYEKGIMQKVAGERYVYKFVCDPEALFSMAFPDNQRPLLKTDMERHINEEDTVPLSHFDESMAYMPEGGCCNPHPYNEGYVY
Method in brief: as §1

[15] = target: T10, ETS2 (Homo sapiens, UniProt P15036 1-469)
T10 sequence: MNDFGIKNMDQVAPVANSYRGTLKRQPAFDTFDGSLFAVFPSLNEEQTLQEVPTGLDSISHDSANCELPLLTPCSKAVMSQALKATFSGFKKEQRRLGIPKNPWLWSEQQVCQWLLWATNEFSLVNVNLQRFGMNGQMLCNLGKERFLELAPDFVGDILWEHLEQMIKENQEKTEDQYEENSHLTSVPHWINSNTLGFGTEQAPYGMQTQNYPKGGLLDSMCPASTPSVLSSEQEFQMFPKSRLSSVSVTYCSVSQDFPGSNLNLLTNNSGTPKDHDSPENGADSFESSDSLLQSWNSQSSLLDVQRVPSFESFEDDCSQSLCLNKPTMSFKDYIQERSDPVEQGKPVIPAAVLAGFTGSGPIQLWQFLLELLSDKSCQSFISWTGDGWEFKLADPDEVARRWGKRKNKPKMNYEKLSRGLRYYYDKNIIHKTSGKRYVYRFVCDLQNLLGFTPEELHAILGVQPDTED
Method in brief: as §1

[16] = target: T11, SPDEF (Homo sapiens, UniProt O95238 1-335)
T11 sequence: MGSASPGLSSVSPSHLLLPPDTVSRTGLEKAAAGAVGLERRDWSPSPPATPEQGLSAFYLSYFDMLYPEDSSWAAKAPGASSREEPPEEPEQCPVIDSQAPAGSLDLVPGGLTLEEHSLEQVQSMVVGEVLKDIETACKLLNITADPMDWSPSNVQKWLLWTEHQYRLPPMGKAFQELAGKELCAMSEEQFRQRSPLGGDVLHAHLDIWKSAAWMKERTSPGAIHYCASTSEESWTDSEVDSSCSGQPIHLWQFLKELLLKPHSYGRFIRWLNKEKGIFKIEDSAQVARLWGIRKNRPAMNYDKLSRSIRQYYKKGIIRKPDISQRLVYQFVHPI
Method in brief: as §1

| Sequence | binding signal [1] | binding signal [2] | binding signal [3] | binding signal [4] | binding signal [5] | binding signal [6] | binding signal [7] | binding signal [8] | binding signal [9] | binding signal [10] | binding signal [11] | binding signal [12] | binding signal [13] | binding signal [14] | binding signal [15] | binding signal [16] |
| --- | --- | --- | --- | --- | --- | --- | --- | --- | --- | --- | --- | --- | --- | --- | --- | --- |
| GCGTTG | 1.1 fold enrichment (6-mer frequency, TF over GST control) | 1.01 fold enrichment (6-mer frequency, TF over GST control) | 1.03 fold enrichment (6-mer frequency, TF over GST control) | 1.01 fold enrichment (6-mer frequency, TF over GST control) | 1.12 fold enrichment (6-mer frequency, TF over GST control) | 1.03 fold enrichment (6-mer frequency, TF over GST control) | 1.01 fold enrichment (6-mer frequency, TF over GST control) | – | – | – | – | – | – | – | – | – |
| ATTGAG | 1.08 fold enrichment (6-mer frequency, TF over GST control) | 1 fold enrichment (6-mer frequency, TF over GST control) | – | – | 1.02 fold enrichment (6-mer frequency, TF over GST control) | – | 1.08 fold enrichment (6-mer frequency, TF over GST control) | 1.12 fold enrichment (6-mer frequency, TF over GST control) | 1.01 fold enrichment (6-mer frequency, TF over GST control) | 1 fold enrichment (6-mer frequency, TF over GST control) | 1.05 fold enrichment (6-mer frequency, TF over GST control) | 1 fold enrichment (6-mer frequency, TF over GST control) | 1.11 fold enrichment (6-mer frequency, TF over GST control) | 1.01 fold enrichment (6-mer frequency, TF over GST control) | 1 fold enrichment (6-mer frequency, TF over GST control) | 1.01 fold enrichment (6-mer frequency, TF over GST control) |
